Results filed as inconclusive are left out. Where a call stands in place of a potency, no number is given. Active and inactive are the calls of the source. Calls follow the shape of the dose curve; as a rule, active = well fitted cell-killing curve with a large enough effect; inconclusive = small, poorly fitted or top-dose-only effect, or effect the other way; inactive = no such curve, though single readings can be large or run the other way. Peptide text beside a SMILES is read from it.
Assay: Quantitative High-Throughput drug screen in 47 multiple myeloma cell lines against the NCATS MIPE library collection: PE2_PLB cell viability assay (AID 1919869); also: nearly all actives have a fitted effect of over 35% in size
Settings: PE2_PLB myeloma cells viability, ATP luminescence, 48 h; series mostly up to 45.8 µM
Source text: PI: Beverly A. Mock Ph.D.
Laboratory of Cancer Biology and Genetics,
Center for Cancer Research, National Cancer Institute,
National Institute of Health, Bethesda, Maryland
Drug resistance and disease progression are common in multiple myeloma (MM) patients, underscoring the need for new therapeutic combinations. […] We hypothesized that effective combinations would reduce MYC expression and enhance p16 activity. […] These preclinical data identify potentially useful drug combinations for evaluation in drug-resistant MM and reveal potential mechanisms of combined drug sensitivity.
Described herein is the primary MIPE qHTS used to cherrypick compounds. Validated compounds were then further tested for potential synergistic activiy.
[1] Peat TJ, Gaikwad SM, Dubois W, Gyabaah-Kessie N, Zhang S, Gorjifard S, Phyo Z, Andres M, Hughitt VK, Simpson RM, Miller MA, Girvin AT, Taylor A, Williams D, D'Antonio N, Zhang Y, Rajagopalan A, Flietner E, Wilson K, Zhang X, Shinn P, Klumpp-Thomas C, McKnight C, Itkin Z, Chen L, Kazandijian D, Zhang J, Michalowski AM, Simmons JK, Keats J, Thomas CJ, Mock BA. Drug combinations identified by high-throughput screening promote cell cycle transition and upregulate Smad pathways in myeloma. Cancer Lett. 2023 Aug 1;568:216284. doi: 10.1016/j.canlet.2023.216284. Epub 2023 Jun 24. PMID: 37356470; PMCID: PMC10408729.
SEQUENCE No. (e.g., 1, 2, 3, etc.); […] (e.g., Cells, Incubation, Reagent, etc.); VALUE and DESCRIPTION.
1; Cells; 5 uL; white, solid bottom 1536-well Greiner assay plate.
2; Compounds; 23 nL; Kalypsis pin tool (Wako USA) equipped with a 1536-well pin head to transfer to the assay plates.
3; Incubation; 48 hours; 37C incubation.
4; Reagent;5uL; CellTiter Glo (Promega).
5; Detector; 425V; Luminescence; Viewlux PerkinElmer.
NOTES (numbers refer to Sequence numbers above)
1. The cell-based screening methods employed in this study were like those previously published. Briefly, the corresponding myeloma cell lines were screened in 1,536-well plates with 500 cells, 5-uL per well for inhibition of cell viability (assessed by measuring ATP levels with CellTiterGlo).
2. NCATS MIPE 4.0 library of approved and investigational drugs were added using the Kalypsis pin tool. Wells treated with DMSO only for 100% viability and media only for 0% viability were used as controls.
3. The assay plates were covered and incubated for 48 hours in a 37C, 5% CO2 incubator with controlled humidity.
4. After 48 hours, CellTilter-GloTM luminescent substrate mix (Promega) reagent was added to the assay plate and plates we incubated for 5 min at room temperature.
5. Signal was measured as median relative luminescence units on a ViewLux (PerkinElmer) multiplate reader.
[1] Heske CM, Davis MI, Baumgart JT, Wilson K, Gormally MV, Chen L, Zhang X, Ceribelli M, Duveau DY, Guha R, Ferrer M, Arnaldez FI, Ji J, Tran HL, Zhang Y, Mendoza A, Helman LJ, Thomas CJ. Matrix Screen Identifies Synergistic Combination of PARP Inhibitors and Nicotinamide Phosphoribosyltransferase (NAMPT) Inhibitors in Ewing Sarcoma. Clin Cancer Res. 2017 Dec 1;23(23):7301-7311. doi: 10.1158/1078-0432.CCR-17-1121. Epub 2017 Sep 12. PMID: 28899971; PMCID: PMC6636827.
Potency is read from the fitted curve at half-maximal effect.

Question: With CN(C)c1ccc(O)c2c1C[C@H]1C[C@H]3[C@H](N(C)C)C(=O)C(C(N)=O)=C(O)[C@@]3(O)C(=O)C1=C2O as the compound, how does the Potency read?
Answer: Its Potency is 20.9 µM (active).

Question: With Cc1cc(Cl)ccc1OCCCC(=O)NO as the compound, how does the Potency read?
Answer: Its Potency is 7.43 µM (active).

Question: With COC(=O)[C@H](Cc1ccccc1)NC(=O)[C@@H](N)CC(=O)O (H-Asp-Phe-OMe) as the compound, how does the Potency read?
Answer: The Potency was “inactive”.

Question: For O=C(CS(=O)Cc1ccco1)NCC=CCOc1cc(CN2CCCCC2)ccn1 (stereo not given), which Potency is on record?
Answer: The Potency was “inactive”.

Question: With COc1cc2c(cc1OC)C1CC(=O)C(CC(C)C)CN1CC2 (stereo not given) as the compound, how does the Potency read?
Answer: Its Potency is “inactive”.

Question: With CCCCc1ccc2nc(NC(=O)OC)[nH]c2c1 as the compound, how does the Potency read?
Answer: The Potency was 0.0418 µM (active).

Question: Which Potency does the source give for CN(C)c1ccc2nc3ccc(=[N+](C)C)cc-3sc2c1 here?
Answer: Its Potency is 3.72 µM (active).

Question: For C[C@]12CCC(=O)C=C1CC[C@@H]1[C@H]2[C@@H](O)C[C@@]2(C)[C@H]1CC[C@]2(O)C(=O)CO, which Potency is on record?
Answer: The Potency was “inactive”.

Question: Which Potency does the source give for COC(=O)N[C@H](C(=O)N[C@@H](Cc1ccccc1)[C@@H](O)CN(Cc1ccc(-c2ccccn2)cc1)NC(=O)[C@@H](NC(=O)OC)C(C)(C)C)C(C)(C)C here?
Answer: Its Potency is “inactive”.

Question: For CCC1=C(C)CN(C(=O)NCCc2ccc(S(=O)(=O)NC(=O)NC3CCC(C)CC3)cc2)C1=O (stereo not given), which Potency is on record?
Answer: Its Potency is “inactive”.

Question: With CCOC(=O)c1c(C)n(C)c2ccc(O)cc12 as the compound, how does the Potency read?
Answer: The Potency was “inactive”.

Question: With COc1ccc(C2(C#N)CCC(C(=O)O)CC2)cc1OC1CCCC1 (stereo not given) as the compound, how does the Potency read?
Answer: The Potency was “inactive”.

Question: Which Potency does the source give for N[C@@H](Cc1cc(I)c(Oc2cc(I)c(O)c(I)c2)c(I)c1)C(=O)O here?
Answer: Its Potency is “inactive”.

Question: With COc1cc2c(N3CCN(C(=O)Nc4ccc(OC(C)C)cc4)CC3)ncnc2cc1OCCCN1CCCCC1 as the compound, how does the Potency read?
Answer: Its Potency is 16.6 µM (active).

Question: For N=C(N=C(N)N)N1CCOCC1, which Potency is on record?
Answer: The Potency was “inactive”.

Question: For CN(C)CCc1c[nH]c2ccc(Cn3cncn3)cc12, which Potency is on record?
Answer: The Potency was “inactive”.

Question: With COC1=C(OC)C(=O)C(CCCCCCCCCCO)=C(C)C1=O as the compound, how does the Potency read?
Answer: The Potency was 26.4 µM (active).

Question: Which Potency does the source give for CC(C)[N+]1(C)[C@@H]2CC[C@H]1CC(OC(=O)C(CO)c1ccccc1)C2 (stereo not given in full) here?
Answer: Its Potency is “inactive”.

Question: For NCCCCNCCCN, which Potency is on record?
Answer: The Potency was 16.6 µM (active).

Question: Which Potency does the source give for O=P(O)(O)C(O)(Cn1ccnc1)P(=O)(O)O here?
Answer: The Potency was “inactive”.

Question: For COC(=O)C1=C(C)NC(C)=C(C(=O)OCCCN2CCC(c3ccccc3)(c3ccccc3)CC2)C1c1cccc([N+](=O)[O-])c1 (stereo not given), which Potency is on record?
Answer: The Potency was “inactive”.

Question: For NC(=NCc1ccccc1)NC(=O)c1nc(Cl)c(N)nc1N, which Potency is on record?
Answer: Its Potency is 9.35 µM (active).

Question: With CC(=O)NC[C@H]1CN(c2ccc(N3CCOCC3)c(F)c2)C(=O)O1 as the compound, how does the Potency read?
Answer: Its Potency is “inactive”.

Question: For OC(CN1CCN(c2cccc(Cl)c2)CC1)C(c1ccccc1)c1ccccc1 (stereo not given), which Potency is on record?
Answer: The Potency was “inactive”.

Question: Which Potency does the source give for CC1(C)CCC(C)(C)c2cc(NC(=O)c3ccc(C(=O)O)cc3)ccc21 here?
Answer: Its Potency is 20.9 µM (active).

Question: With CCOC(=O)C(C)Oc1cccc2c(=O)n(CC(=O)Nc3ccc4c(c3)OCCO4)ccc12 (stereo not given) as the compound, how does the Potency read?
Answer: The Potency was “inactive”.

Question: With c1cnc2cc3c(cc2n1)C1CNCC3C1 as the compound, how does the Potency read?
Answer: The Potency was “inactive”.

Question: For CC(C)Oc1ccc2c(=O)c(-c3ccccc3)coc2c1, which Potency is on record?
Answer: The Potency was “inactive”.

Question: For COc1cc(OC)c(C(=O)CCCN2CCCC2)c(OC)c1, which Potency is on record?
Answer: Its Potency is “inactive”.

Question: With CN(C)CCCC1(c2ccc(F)cc2)OCc2cc(C#N)ccc21 (stereo not given) as the compound, how does the Potency read?
Answer: The Potency was “inactive”.

Question: Which Potency does the source give for CCN(CC)CCOc1ccc(Nc2ncc3cc(-c4c(Cl)cccc4Cl)c(=O)n(C)c3n2)cc1 here?
Answer: The Potency was 0.0418 µM (active).

Question: With CCC(C)(Oc1ccc(C2(c3ccc(OC(C)(CC)C(=O)O)cc3)CCCCC2)cc1)C(=O)O (stereo not given) as the compound, how does the Potency read?
Answer: Its Potency is “inactive”.

Question: For O=C(OC1C[C@H]2CC[C@@H](C1)[N+]21CCCC1)C(O)(c1ccccc1)c1ccccc1 (stereo not given in full), which Potency is on record?
Answer: The Potency was “inactive”.

Question: For NS(=O)(=O)c1cc(C(=O)O)c(NCc2ccco2)cc1Cl, which Potency is on record?
Answer: The Potency was “inactive”.

Question: With Oc1ccc(-c2nc(-c3ccc(F)cc3)c(-c3ccncc3)[nH]2)cc1 as the compound, how does the Potency read?
Answer: Its Potency is 26.4 µM (active).

Question: For CC(C)c1ccc2oc3nc(N)c(C(=O)O)cc3c(=O)c2c1, which Potency is on record?
Answer: Its Potency is “inactive”.

Question: Which Potency does the source give for Cc1cc(C2CCCCC2)n(O)c(=O)c1 here?
Answer: The Potency was 8.33 µM (active).

Question: With O=C(O)c1cc(=O)c2c(OCC(O)COc3cccc4oc(C(=O)O)cc(=O)c34)cccc2o1 as the compound, how does the Potency read?
Answer: The Potency was “inactive”.

Question: With Cc1nc(-c2ccc(OCC(C)C)c(C#N)c2)sc1C(=O)O as the compound, how does the Potency read?
Answer: The Potency was “inactive”.

Question: Which Potency does the source give for COc1ccc2cc([C@H](C)C(=O)O)ccc2c1 here?
Answer: Its Potency is “inactive”.

From PubChem BioAssay (NCATS)
